One assay has as its system CDKL2.
With `O=C(Nc1n[nH]c2nc(-c3nccs3)c(Br)cc12)C1CCCC1` [SB-742609], the Kd (usually the constant that tells how readily two partners part at equilibrium) was determined as 500 nM.
On the same count and under the same terms, the figure for `O=C(Nc1n[nH]c2nc(-c3nccs3)c(Br)cc12)C1CC1` [SB-742251] is 480 nM; for `O=C(Nc1n[nH]c2cc(-c3cccc(F)c3F)ccc12)C1CC1` [SB-733894] it is 300 nM.

The subject of the next assay is CIT.
`Cc1ccc(NC(=O)Nc2cccc(Cl)c2)cc1-c1ccc(C(=O)Nc2ccncc2)cc1` [GSK1398468] returned a Kd of 150 nM.
Still for that read-out and setting: the result for `Cc1cccc(-c2nc(Nc3ccncc3)c3ccccc3n2)n1` [GW855857] reads 440 nM; that for `O=C(Nc1ccccc1)Nc1cccc(Oc2ccc3nccn3n2)c1`, 1.1 nM.

Another assay concerns CLK3.
`Cn1cncc1-c1ccc2ncnc(Nc3ccc(OCc4ccccc4)cc3)c2c1` [GW320571]: the Kd was more than 10000 nM.
On the same count and under the same terms, the figure for `COc1cc2nccc(Nc3ccc(NC(=O)c4ccc(C)cc4)c(O)c3)c2cc1OC.Cl` [GW440132] is more than 10000 nM; for `COc1ccc(Nc2nccc(NCCNC(=O)Nc3ccccc3F)n2)cc1` [GSK1379901] it is more than 10000 nM.

For another assay, the system named is CSF1R.
The compound `CC(=O)Nc1nc2cnc(Nc3cc(NC(=O)c4cccc(CCC#N)c4)ccc3C)nc2s1` registered a Kd of more than 10000 nM.
Same read-out and setting: the result for `O=C(Nc1ccccc1)Nc1cccc(Oc2ccc3nccn3n2)c1` reads 27 nM; that for `Cn1ccc2ncnc(Oc3ccc(NC(=O)Nc4ccccc4)cc3)c21`, 82 nM.

The next assay relates to CSNK1E.
The compound `Cn1cncc1-c1ccc2ncnc(Nc3ccc(OCc4ccccc4)cc3)c2c1` [GW320571] registered a Kd of more than 10000 nM.
Still for that read-out and setting: the figure for `CN(C)CCN(C)C(=O)c1cc(-c2ccncc2)c(-c2ccc(Cl)c(O)c2)o1.Cl.Cl` [SB-710397] is 410 nM; for `CC(C)(C)c1ccc(C(=O)Nc2cn3cc(-c4cccnc4)ccc3n2)cc1` it is 110 nM; for `COc1ccc(Nc2nccc(NCCNC(=O)Nc3ccccc3F)n2)cc1` [GSK1379901] it is more than 10000 nM.

The next assay deals with CSNK2A2.
`Fc1cc(Cl)ccc1Nc1ccnc2cc(-c3ccc(CN4CCCCC4)o3)ccc12` [GW560116] registered a Kd of more than 10000 nM.
On the same count and under the same terms, the figure for `COc1cc2ncnc(Nc3ccc4nc(-c5ccccc5)[nH]c4c3)c2cc1OC.Cl` [GW282450] is more than 10000 nM; for `COc1ccccc1CNC(=O)c1cc(C(=O)c2ccccc2C)c[nH]1` [GSK364507] it is 5100 nM.
The same measure, in the same setting: the result for `Cc1cccc(-c2nc(Nc3ccc4[nH]ncc4c3)c3ccccc3n2)n1` [GW857175] reads 42 nM.
The same measure, in the same setting: the result for `Nc1ncnc2[nH]c(-c3ccccc3)nc12` [AH5015] reads 1100 nM; that for `Clc1cc(Cl)cc(Nc2ccnc(Nc3cc(Cl)cc(Cl)c3)n2)c1` [GSK175726], more than 10000 nM.

In the next assay the test system is DDR1.
With `Cc1ccc(NC(=O)Nc2cccc(Cl)c2)cc1-c1ccc(C(=O)Nc2ccncc2)cc1` [GSK1398468], the dissociation constant (Kd) came to 76 nM.
On the same count and under the same terms, the result for `Cc1cccc(-c2nc(-c3ccc(S(C)(=O)=O)cc3)sc2-c2ccnc(NCCc3ccccc3)c2)c1` reads 230 nM; that for `COC(=O)c1c(-c2ccccc2)c2cc(OC)ccc2c(=O)n1Cc1ccccc1`, 280 nM; that for `CC(=O)Nc1nc2cnc(Nc3cc(NC(=O)c4cccc(CCC#N)c4)ccc3C)nc2s1`, more than 10000 nM.
On the same count and under the same terms, the result for `Cl.O=C(Nc1cccc(-c2nn3ncccc3c2-c2ccnc(Nc3cccnc3)n2)c1)c1c(F)cccc1F` [GSK312879] reads 140 nM; that for `COC(=O)c1c(-c2ccccc2)c2cc(C(=O)O)ccc2c(=O)n1Cc1ccccc1`, 160 nM; that for `O=C(Nc1ccccc1)Nc1cccc(Oc2ccc3nccn3n2)c1`, 24 nM.
Same read-out and setting: the figure for `Cc1ccc(NC(=O)Nc2cc(C(C)(C)C)nn2-c2ccccc2)cc1` [GSK1014915] is 1300 nM.

Values taken from paper PMC5540273 (PLoS ONE, 2017).
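Also: kd values determined as follow-up on hits from a single-replicate KINOMEscan panel screen.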
